One assay deals with Albumin (Bos taurus) (UniProt P02769). Put plainly: bovine serum albumin binders on microarray, profiling panel, artefact control for SMM control protein annotation, biochemical, small-molecule microarray, Alexa647 label, 635/667 nm fluorescence (AID 1118).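 Further: score merges 667 nm emission intensity and signal-to-noise per printed compound spot.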 Particulars: BSA-A647 binding, fluorescence 635 nm, higher = more signal.
The nature of assay [1]: small-molecule microarray binders of probe aXIP, primary screen, biochemical, NeuroSMM set, 635/667 nm fluorescence (AID 1119).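 Further: probe is the protein aXip251-270 applied at 1 µg/mL to compound-printed slides; binding of probe to printed compounds measured as 667 nm fluorescence plus signal to noise.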 Particulars: higher = more signal, called active from +8 up or from −8 down.
Assay [2] can be described thus: small-molecule binders of probe aNOTCH3, primary screen, biochemical, small-molecule microarray, 635/667 nm fluorescence (AID 1120).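 Further: probe is a biotin-tagged antibody raised against NOTCH3 rather than NOTCH3 protein; score merges spot fluorescence near 667 nm with spot signal to noise.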 As to conditions: higher = more signal.
Assay [3] can be described thus: small-molecule binders of probe aNOTCH2, primary screen, biochemical, small-molecule microarray, 635/667 nm fluorescence (AID 1121).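 Further: score merges feature fluorescence read at 667 nm with its signal to noise.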 Particulars: higher = more signal.
Assay [4] deals with Carbonic anhydrase 2 (Homo sapiens) (UniProt P00918). Put plainly: CAII small-molecule binders, profiling panel, biochemical, small-molecule microarray, Alexa647-labelled CAII (AID 1122). As to conditions: CAII-A647 binding fluorescence, higher = more signal.
Assay [5] in a line: COS7 lysate on small-molecule microarray, probe aHis, 635 nm (AID 1123).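 Further: z-score combines 667nm fluorescence intensity with signal-to-noise per printed compound spot.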 Particulars: COS7 cell lysate, fluorescence, higher = more signal.
Assay [6] is described as follows: compound binding in COS7 lysate, probe aLAP1, primary screen, cell lysate, small-molecule microarray (AID 1124).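 Further: lysate comes from COS7 cells expressing LAP1 and is applied at 0.3 µg/mL; score merges spot fluorescence near 667 nm with signal-to-noise over triplicate slides.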 Particulars: probe aLAP1, fluorescence, higher = more signal.
A further assay relates to Sam68 (KHDRBS1). Put plainly: Sam68 small-molecule binders, primary screen, biochemical, small-molecule microarray, 635 nm fluorescence (AID 1125).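 Further: score merges 667 nm channel intensity with signal to noise over triplicate slides.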 Particulars: small-molecule microarray binding, higher = more signal.
Assay [7] has as its system Chordin-like protein 2 (CHRDL2). Put plainly: CHRDL2 small-molecule binders, primary screen, biochemical, small-molecule microarray, 635 nm fluorescence (AID 1126).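 Further: printed compound slides probed with Chrdl2 protein at 4 µg/mL for 1 h at 4 C; score merges 667 nm emission intensity with signal to noise over three replicate slides.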 Particulars: small-molecule microarray binding, fluorescence 635 nm; higher = more signal.
For assay [8], the target named is Concanavalin-A (Canavalia ensiformis) (UniProt P02866). Put plainly: ConA small-molecule binders, primary screen, artefact control for SMM control protein annotation, biochemical, small-molecule microarray, Alexa647 label, 635 nm (AID 1127).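 Further: z combines 667 nm emission intensity with signal-to-noise across three replicate slides.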 Particulars: ConA-A647 binding fluorescence, higher = more signal.
Sequence of Concanavalin-A (Canavalia ensiformis) (P02866 whole entry, looked up): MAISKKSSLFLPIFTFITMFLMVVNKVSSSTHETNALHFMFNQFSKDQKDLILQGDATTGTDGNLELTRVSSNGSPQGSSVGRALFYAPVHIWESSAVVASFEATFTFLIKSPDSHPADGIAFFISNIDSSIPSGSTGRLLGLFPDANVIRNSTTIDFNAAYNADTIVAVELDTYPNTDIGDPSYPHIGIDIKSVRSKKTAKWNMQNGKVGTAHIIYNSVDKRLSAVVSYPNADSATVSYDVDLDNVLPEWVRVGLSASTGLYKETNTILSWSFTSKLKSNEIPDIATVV
Assay [9] can be described thus: anti-His antibody binders, primary screen, artefact control for SMM control protein annotation, biochemical, small-molecule microarray, 635 nm fluorescence (AID 1128).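 Further: score merges feature fluorescence with signal-to-noise for each printed compound spot.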 As to conditions: anti-His Alexa647 antibody binding, higher = more signal.
Assay [10] has as its system Human papillomavirus type 1a E7 protein (residues 1-88). Put plainly: HPV1a E7 small-molecule binders, primary screen, biochemical, small-molecule microarray, residues 1-88, 635 nm (AID 1129). As to conditions: small-molecule microarray binding, fluorescence 635 nm; higher = more signal.
In assay [11] the target is Focal adhesion kinase 1 (Homo sapiens) (UniProt Q05397). Put plainly: small-molecule microarray binders of FAK, primary screen, biochemical, 635/667 nm fluorescence, BSA, DTT (AID 1130).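 Further: composite of spot emission at 667 nm and signal to noise over triplicate slides.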 As to conditions: PTK2 binding, 635 nm fluorescence, higher = more signal.
Sequence of Focal adhesion kinase 1 (Homo sapiens) (Q05397 whole entry, looked up): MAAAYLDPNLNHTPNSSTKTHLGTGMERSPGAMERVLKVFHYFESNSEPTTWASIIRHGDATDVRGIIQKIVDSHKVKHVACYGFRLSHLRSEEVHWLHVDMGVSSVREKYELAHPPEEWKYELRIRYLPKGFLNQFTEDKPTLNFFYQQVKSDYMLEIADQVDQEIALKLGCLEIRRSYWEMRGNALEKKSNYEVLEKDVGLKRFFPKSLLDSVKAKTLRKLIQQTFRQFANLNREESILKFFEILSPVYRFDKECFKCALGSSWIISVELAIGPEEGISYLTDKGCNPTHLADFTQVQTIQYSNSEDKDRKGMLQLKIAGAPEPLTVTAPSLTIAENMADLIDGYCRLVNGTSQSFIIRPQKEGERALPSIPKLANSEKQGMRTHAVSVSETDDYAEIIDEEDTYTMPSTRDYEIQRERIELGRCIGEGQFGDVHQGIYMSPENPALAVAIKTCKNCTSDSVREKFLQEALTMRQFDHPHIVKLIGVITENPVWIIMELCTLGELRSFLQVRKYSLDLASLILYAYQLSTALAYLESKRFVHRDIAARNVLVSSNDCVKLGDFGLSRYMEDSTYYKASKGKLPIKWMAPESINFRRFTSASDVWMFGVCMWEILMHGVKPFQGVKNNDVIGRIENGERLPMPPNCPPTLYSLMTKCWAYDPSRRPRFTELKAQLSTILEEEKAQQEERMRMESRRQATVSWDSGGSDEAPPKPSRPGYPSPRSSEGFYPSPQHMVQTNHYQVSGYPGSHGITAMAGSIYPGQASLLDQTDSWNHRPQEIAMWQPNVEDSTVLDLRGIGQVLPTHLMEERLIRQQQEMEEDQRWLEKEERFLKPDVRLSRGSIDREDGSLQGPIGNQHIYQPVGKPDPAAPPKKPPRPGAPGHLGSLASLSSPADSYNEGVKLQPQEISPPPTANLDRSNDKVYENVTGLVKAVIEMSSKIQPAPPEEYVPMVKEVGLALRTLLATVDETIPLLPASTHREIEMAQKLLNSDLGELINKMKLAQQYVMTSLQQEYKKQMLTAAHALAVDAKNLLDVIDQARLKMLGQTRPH
Assay [12] concerns Fibrinogen (Alexa647-labelled). Put plainly: fibrinogen binders on compound microarrays, profiling panel, artefact control for SMM control-protein annotation, biochemical, small-molecule microarray, 635/667 nm fluorescence (AID 1131).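 Further: z-score merges 667 nm fluorescence with per-spot signal-to-noise over triplicate slides.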 Particulars: fibrinogen-A647 binding fluorescence, higher = more signal.
In assay [13] the target is Follistatin (Homo sapiens) (UniProt P19883). Put plainly: follistatin binders on small-molecule microarrays, primary screen, biochemical, small-molecule microarray, 635/667 nm fluorescence (AID 1132). Particulars: FST binding, 635 nm fluorescence, higher = more signal.
Sequence of Follistatin (Homo sapiens) (P19883 whole entry, looked up): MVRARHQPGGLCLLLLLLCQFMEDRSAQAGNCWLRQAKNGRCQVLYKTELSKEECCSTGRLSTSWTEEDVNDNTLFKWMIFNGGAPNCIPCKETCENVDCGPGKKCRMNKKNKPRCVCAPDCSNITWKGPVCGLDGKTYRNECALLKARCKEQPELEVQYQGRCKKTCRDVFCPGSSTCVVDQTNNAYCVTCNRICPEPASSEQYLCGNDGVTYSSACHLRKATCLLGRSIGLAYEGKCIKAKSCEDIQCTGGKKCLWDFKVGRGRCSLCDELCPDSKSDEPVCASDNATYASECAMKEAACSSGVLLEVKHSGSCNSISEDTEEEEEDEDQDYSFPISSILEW
Assay [14] addresses Fibroblast growth factor 2 (Homo sapiens) (UniProt P09038). Put plainly: FGF2 binders on small-molecule microarrays, primary screen, biochemical, small-molecule microarray, 635/667 nm fluorescence (AID 1133). Particulars: small-molecule microarray binding, FGF2, fluorescence 635/667; higher = more signal.
A short description of assay [15]: mitochondrial membrane potential change in A549 cells, profiling panel, cell-based, JC-1 fluorescence, basal, 24 h, 100 nL (AID 1138).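 Further: A549 lung adenocarcinoma cells under basal conditions with no added stimulus; test concentration not given here.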 Particulars: higher = more signal.
For another assay, the system named is Lefty1. Put plainly: Lefty1 binders on small-molecule microarrays, primary screen, biochemical, small-molecule microarray, 635/667 nm fluorescence (AID 1139). Particulars: small-molecule microarray binding, fluorescence 635/667; higher = more signal.
In assay [16] the test system is wheat germ agglutinin (Triticum aestivum), Alexa647-labelled. Put plainly: wheat germ agglutinin binders on compound microarrays, profiling panel, artefact control for SMM control-protein annotation, biochemical, small-molecule microarray, 635/667 nm fluorescence (AID 1140).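 Further: score merges 667 nm feature emission with signal to noise over triplicate slides.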 Particulars: WGA-A647 binding, 635 nm fluorescence, higher = more signal.
Assay [17] has as its target Luciferin 4-monooxygenase (Photinus pyralis) (UniProt P08659). Put plainly: firefly luciferase enzyme inhibitors, primary screen, biochemical, luminescence, purified enzyme, 2006 set (AID 1141).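 Further: cell-free assay with purified firefly luciferase at 100 ng per well in PBS; test concentration not given here.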 Particulars: SteadyGlo luminescence, 30 min, higher = more signal, called active from +8 up or from −8 down.

Results on five molecules are retold here after PubChem BioAssay.

Each structure is given as a SMILES string. The source made the active and inactive calls.

Sequence of Albumin (Bos taurus) (P02769 whole entry, looked up): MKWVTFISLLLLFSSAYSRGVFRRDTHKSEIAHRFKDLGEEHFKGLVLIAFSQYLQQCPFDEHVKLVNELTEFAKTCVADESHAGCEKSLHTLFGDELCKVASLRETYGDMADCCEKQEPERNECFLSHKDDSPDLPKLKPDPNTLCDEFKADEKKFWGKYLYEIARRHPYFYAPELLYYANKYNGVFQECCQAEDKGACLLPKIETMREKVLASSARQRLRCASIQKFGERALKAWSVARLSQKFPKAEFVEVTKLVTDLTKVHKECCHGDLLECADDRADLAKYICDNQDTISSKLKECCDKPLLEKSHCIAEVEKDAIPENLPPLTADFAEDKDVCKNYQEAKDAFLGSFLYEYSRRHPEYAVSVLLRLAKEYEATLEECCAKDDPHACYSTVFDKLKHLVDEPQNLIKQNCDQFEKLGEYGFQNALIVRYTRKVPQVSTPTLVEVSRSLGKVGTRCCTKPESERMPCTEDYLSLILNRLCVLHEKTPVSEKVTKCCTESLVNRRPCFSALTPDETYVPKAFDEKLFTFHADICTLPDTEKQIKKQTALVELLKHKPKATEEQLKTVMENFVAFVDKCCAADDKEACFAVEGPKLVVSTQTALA
Sequence of Fibroblast growth factor 2 (Homo sapiens) (P09038 whole entry, looked up): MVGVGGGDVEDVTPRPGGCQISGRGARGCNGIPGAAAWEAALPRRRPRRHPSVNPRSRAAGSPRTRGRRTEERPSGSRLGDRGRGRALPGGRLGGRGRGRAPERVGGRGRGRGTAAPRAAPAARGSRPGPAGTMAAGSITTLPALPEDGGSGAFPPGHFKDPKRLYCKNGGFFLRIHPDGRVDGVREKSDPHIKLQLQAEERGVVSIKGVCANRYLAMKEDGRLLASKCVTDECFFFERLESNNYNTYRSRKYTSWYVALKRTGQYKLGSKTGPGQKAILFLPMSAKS
Sequence of Luciferin 4-monooxygenase (Photinus pyralis) (P08659 whole entry, looked up): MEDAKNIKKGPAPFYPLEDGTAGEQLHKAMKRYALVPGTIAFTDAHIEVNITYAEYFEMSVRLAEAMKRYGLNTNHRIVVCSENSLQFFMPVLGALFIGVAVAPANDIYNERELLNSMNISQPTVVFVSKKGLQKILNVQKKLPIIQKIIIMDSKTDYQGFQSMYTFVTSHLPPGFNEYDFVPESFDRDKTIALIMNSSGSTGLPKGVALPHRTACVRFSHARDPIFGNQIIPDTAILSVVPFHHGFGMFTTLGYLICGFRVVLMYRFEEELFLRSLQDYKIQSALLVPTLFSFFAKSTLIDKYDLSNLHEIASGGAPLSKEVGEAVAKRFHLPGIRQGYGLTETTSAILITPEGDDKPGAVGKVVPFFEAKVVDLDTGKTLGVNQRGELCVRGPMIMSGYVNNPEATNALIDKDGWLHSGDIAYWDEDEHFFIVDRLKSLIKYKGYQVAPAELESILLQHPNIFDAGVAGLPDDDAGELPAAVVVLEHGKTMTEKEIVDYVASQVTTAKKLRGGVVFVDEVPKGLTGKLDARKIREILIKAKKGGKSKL

Take `CC1CC/C=C\[C@H]2OC34C=CCN(C(C)(C)C)C(=O)[C@H]3N(CCO)C(=O)[C@@H]4C2C(=O)O1` (stereo not given in full): the composite z-score with Albumin (Bos taurus) was 0.922; in assay [2], -0.341; in assay [3], -0.148; in assay [4], 0.917; in assay [5], 1.08; in assay [6], 1.41. Also, the composite z-score in the assay on Sam68 (KHDRBS1) is -0.719; in assay [7], -1.31; in assay [8] it was -2.33; in assay [9], -0.931; in [10] it was -0.585; in [11] it was -0.0131. The composite z-score in assay [12] was -0.671; in assay [13] it was -0.352; in assay [14], -0.845; in the assay on Lefty1, -0.991; in [16] it was 0.119. In addition, the composite Z-score in assay [1] is 0.108 (inactive). The z-score in assay [15] was -0.315; in [17], 0.864 (inactive).
On to `CC(C)=CCCC(C)=CC(O)C1C=CC2C(=O)N(C)C(=O)C2N1Nc1ccccc1` (stereo not given), for which the composite z-score is 0.919 with Albumin (Bos taurus); 0.286 in assay [2]; -0.011 in [3]; 0.435 in assay [4]; 2.66 in [5]; 0.309 in [6]. The composite z-score was determined as 1.3 in the assay with Sam68 (KHDRBS1); 1.28 in [7]; 1.18 in [8]; 1.17 in [9]; 1.21 in assay [10]; 0.832 in assay [11]. Also, the composite z-score in [12] is 1.03; in [13], 1.38; in [14], 0.709; with Lefty1, 1.08; in [16], 1.22. Besides, the composite Z-score in [1] is -0.305 (inactive). Moreover, the z-score is 0.797 in assay [15] and 0.15 (inactive) in assay [17].
For the molecule `O=C(N1CCCCC1)[C@]1(Cc2ccccc2)N=C(c2ccc(OCCCO)cc2)O[C@@H]1c1ccccc1`, the composite z-score is 0.441 with Albumin (Bos taurus); 0.096 in assay [2]; -0.0561 in [3]; 0.225 in [4]; 1.24 in assay [5]; 0.968 in assay [6]. Further, the composite z-score in the assay on Sam68 (KHDRBS1) is 1.18; in assay [7] it was -0.862; in assay [8], 1.06; in [9] it was 2.63; in assay [10] it was 1.19; in assay [11], 0.534. Further, the composite z-score in assay [12] was 0.632; in assay [13], 0.301; in [14], 0.042; with Lefty1 it was -0.506; in assay [16] it was 0.99. Besides, the composite Z-score in assay [1] is -0.425 (inactive). In addition, the z-score in assay [15] is -1.62; in assay [17], -0.265 (inactive).
In the case of `COC(=O)[C@@]1(CCC(=O)OC(C)(C)C)N=C(c2ccc(OCCCO)cc2)O[C@H]1c1ccccc1N=[N+]=[N-]`, the composite z-score in the assay with Albumin (Bos taurus) was 0.373; in assay [2], -0.076; in assay [3] it was -0.127; in [4] it was 0.508; in assay [5] it was 1.95; in [6], 0.333. Moreover, the composite z-score is 0.201 in the assay with Sam68 (KHDRBS1); -0.436 in assay [7]; 0.721 in assay [8]; 0.421 in assay [9]; 1.17 in assay [10]; 0.723 in [11]. For the same molecule, the composite z-score is 0.942 in assay [12]; 1.24 in [13]; 0.0436 in assay [14]; 0.303 in the assay on Lefty1; 0.658 in assay [16]. In addition, the composite Z-score in [1] was 0.455 (inactive). Moreover, the z-score is 1.01 in assay [15] and -7.29 (inactive) in assay [17].
Turning to `C=CCC(OC(C)=O)[C@@H]1[C@@H](N(Cc2ccc(-c3ccccc3)cc2)C(=O)Cc2ccc(OC)cc2)c2cc(OCCCO)ccc2N1C(=O)Cc1ccc2ccccc2c1` (stereo not given in full), the composite z-score with Albumin (Bos taurus) was 0.0549; in [2], -0.0841; in assay [3], -0.112; in assay [4], 0.064; in assay [5], 0.49; in assay [6], -0.149. Also, the composite z-score in the assay with Sam68 (KHDRBS1) is -0.493; in assay [7], -0.0169; in [8], -1.7; in [9] it was -0.142; in assay [10], -0.442; in assay [11], 0.151. The composite z-score was 0.389 in assay [12]; -0.0399 in assay [13]; -0.197 in assay [14]; 0.168 in the assay on Lefty1; 0.182 in assay [16]. Also, the composite Z-score in assay [1] is 0.142 (inactive). Also, the figures for the z-score in assay [15] and in [17] were 0.112 and -0.358 (inactive), respectively.
